# Target: T1, Tyrosyl-tRNA synthetase, putative (Trypanosoma cruzi (strain CL Brener)) (UniProt Q4DSP6)
# T1 sequence (whole entry): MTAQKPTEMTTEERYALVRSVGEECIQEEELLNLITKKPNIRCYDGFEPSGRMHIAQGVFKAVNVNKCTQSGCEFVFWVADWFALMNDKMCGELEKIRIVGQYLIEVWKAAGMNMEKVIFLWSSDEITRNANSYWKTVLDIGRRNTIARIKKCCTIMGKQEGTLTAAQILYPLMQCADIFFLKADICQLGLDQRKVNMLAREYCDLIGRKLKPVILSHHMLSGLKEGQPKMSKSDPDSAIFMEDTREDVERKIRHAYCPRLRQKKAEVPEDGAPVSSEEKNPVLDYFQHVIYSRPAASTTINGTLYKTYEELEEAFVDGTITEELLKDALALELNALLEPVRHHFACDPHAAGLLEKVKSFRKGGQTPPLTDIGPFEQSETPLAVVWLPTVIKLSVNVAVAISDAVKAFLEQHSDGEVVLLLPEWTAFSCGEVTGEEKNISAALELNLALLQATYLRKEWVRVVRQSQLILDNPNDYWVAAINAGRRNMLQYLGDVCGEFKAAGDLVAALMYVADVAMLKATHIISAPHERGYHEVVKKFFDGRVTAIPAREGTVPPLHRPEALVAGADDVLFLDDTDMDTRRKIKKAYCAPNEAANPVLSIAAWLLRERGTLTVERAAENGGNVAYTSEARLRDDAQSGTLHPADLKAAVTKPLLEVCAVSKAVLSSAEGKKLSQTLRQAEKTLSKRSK
# Test: Trypanosoma cruzi tyrosyl tRNA synthetase (TcYRS) SOP
# Assay type: functional
# Design: scale not given: direction of the effect not stated beside the values
# Conditions: 30 µM
row,Compound,Percent Effect [%]
1,CCc1noc(C(C)N2CCN(Cc3nnc(C4CC4)o3)CC2)n1 (stereo not drawn),0
2,CN(C)CCN1CCCC12CCN(C(=O)c1cnccn1)CC2,15
3,CC(C)(C)c1n[nH]c(C2CN(C(=O)CCc3cscn3)CCO2)n1 (stereo not drawn),13.2
4,Cc1nn2cccnc2c1C(=O)N1CCCC(n2ccnc2)C1 (stereo not drawn),12.8
5,Cc1ccc2oc(C(=O)N3CCCC(c4noc(C)n4)C3)cc2n1 (stereo not drawn),8.43
6,CN1CC(c2ccccc2)CC12CCN(C(=O)c1c(Cl)cnn1C)CC2 (stereo not drawn),14.6
7,O=C(NCC1CC1)C1CCC2(CCN(C(=O)c3ccccn3)CC2)O1 (stereo not drawn),-10
8,CC(C)CN1CCN(C(=O)NCc2cccnc2-n2cccn2)CC1,7.69
9,Fc1ccc(-c2n[nH]cc2-c2ccnc(NCCN3CCCC3)n2)cc1,0
10,NCc1cn(-c2ccccc2C(=O)NCc2ccccc2)cn1,15
11,CC(C)CCC(=O)NC(C)c1nnc2n1CCCCC2 (stereo not drawn),7.06
12,CC(=O)N1CCCC1c1cc(N2CCN(C3CCCC3)CC2)cc(C)n1 (stereo not drawn),15
13,O=C1CCC(C(=O)NCc2nn(-c3ccccc3)c3c2CCC3)CN1 (stereo not drawn),6.02
14,COc1ccc(CNCc2ccc(N3CCCCC3)nc2)cc1OC,25.3
15,CN1CC(=O)N(c2cnn(C)c2)CC12CCN(C(=O)c1ccsc1)C2 (stereo not drawn),2.56
16,CCN(C)c1ncnc2c1CCN(Cc1ccc(OC)cc1)CC2,7.69
17,CCOc1ncccc1CNC(=O)Nc1ccc(N(C)C)nc1,4.71
18,Cc1nc(C)n(CC2CN(CCOCC(F)(F)F)CCO2)n1 (stereo not drawn),2.56
19,CN(CCNC(=O)c1scnc1Cl)c1ccccc1,10.3
20,Cc1[nH]ncc1C(=O)N1CCN(CC(O)C(C)(C)C)CC1 (stereo not drawn),20.5

row,Compound,Percent Effect [%]
1,CCn1ccnc1CNCC1CCCN1c1cc(NC)ncn1 (stereo not drawn),5.13
2,Cc1[nH]c2ccccc2c1-c1ccnc(NCCN2CCOCC2)n1,-2.56
3,COc1cc(S(=O)(=O)N2CCCc3ccccc32)cc(C(=O)O)c1OC,7.69
4,CN(C)C[C@H]1OC[C@@H]2CCN(S(=O)(=O)c3cccs3)C[C@@H]21,-2.56
5,COc1ccc(OC)c(C2CCN(Cc3nc(C)n4ccccc34)C2)c1 (stereo not drawn),26.8
6,Cc1cccc(C(=O)N2C[C@@H](OCc3cccnc3)[C@H]3OCCC[C@@H]32)n1,7.69
7,Cc1ccc(Cl)cc1N1CCC(CNC(=O)CCn2ccnn2)C1 (stereo not drawn),18.1
8,CC(C(=O)N1CCCC1)N1CCC(c2nccn2CC2CCC2)CC1 (stereo not drawn),12.2
9,O=C(CSc1ccc(F)c(F)c1)NS(=O)(=O)c1ccc2c(c1)OCCO2,8.43
10,CCCc1cc(C(=O)N2CCOC(c3nc(-c4cccs4)no3)C2)no1 (stereo not drawn),2.5
11,O=C(Nc1ccccc1)C1=CC2(CCNCC2)c2ccccc21,-2.5
12,CCCn1nc2c(cc1=O)CN(CC(=O)Nc1ccncc1)CC2,11.8
13,c1ccc(CNC2CCc3ncnn3C2)nc1 (stereo not drawn),20.5
14,Cc1n[nH]c(=O)c2c(NC(=O)CN3CCCC(C(F)(F)F)C3)oc(C)c12 (stereo not drawn),22.9
15,CCn1c(C)cc(C(=O)N2CCCC(n3nc(C)nc3C)C2)c1C (stereo not drawn),10.8
16,N#Cc1ccccc1OCCN1CCn2c(nnc2C2CC2)C1,2.56
17,O=C(NCCC1=CCCCC1)C1CCN(c2ccc3nncn3n2)CC1,14.6
18,c1ccc(-c2cnc(CNC3CCCN(c4cccnn4)C3)o2)cc1 (stereo not drawn),22.9
19,COc1ccc(C(=O)N2CC[C@H](CO)[C@H](O)C2)c(C)c1,9.76

# Target: Chromo domain-containing protein 1 (Saccharomyces cerevisiae (strain ATCC 204508 / S288c) (Baker's yeast)) (UniProt P32657)
# Sequence (P32657 whole entry, the tested form may be a part): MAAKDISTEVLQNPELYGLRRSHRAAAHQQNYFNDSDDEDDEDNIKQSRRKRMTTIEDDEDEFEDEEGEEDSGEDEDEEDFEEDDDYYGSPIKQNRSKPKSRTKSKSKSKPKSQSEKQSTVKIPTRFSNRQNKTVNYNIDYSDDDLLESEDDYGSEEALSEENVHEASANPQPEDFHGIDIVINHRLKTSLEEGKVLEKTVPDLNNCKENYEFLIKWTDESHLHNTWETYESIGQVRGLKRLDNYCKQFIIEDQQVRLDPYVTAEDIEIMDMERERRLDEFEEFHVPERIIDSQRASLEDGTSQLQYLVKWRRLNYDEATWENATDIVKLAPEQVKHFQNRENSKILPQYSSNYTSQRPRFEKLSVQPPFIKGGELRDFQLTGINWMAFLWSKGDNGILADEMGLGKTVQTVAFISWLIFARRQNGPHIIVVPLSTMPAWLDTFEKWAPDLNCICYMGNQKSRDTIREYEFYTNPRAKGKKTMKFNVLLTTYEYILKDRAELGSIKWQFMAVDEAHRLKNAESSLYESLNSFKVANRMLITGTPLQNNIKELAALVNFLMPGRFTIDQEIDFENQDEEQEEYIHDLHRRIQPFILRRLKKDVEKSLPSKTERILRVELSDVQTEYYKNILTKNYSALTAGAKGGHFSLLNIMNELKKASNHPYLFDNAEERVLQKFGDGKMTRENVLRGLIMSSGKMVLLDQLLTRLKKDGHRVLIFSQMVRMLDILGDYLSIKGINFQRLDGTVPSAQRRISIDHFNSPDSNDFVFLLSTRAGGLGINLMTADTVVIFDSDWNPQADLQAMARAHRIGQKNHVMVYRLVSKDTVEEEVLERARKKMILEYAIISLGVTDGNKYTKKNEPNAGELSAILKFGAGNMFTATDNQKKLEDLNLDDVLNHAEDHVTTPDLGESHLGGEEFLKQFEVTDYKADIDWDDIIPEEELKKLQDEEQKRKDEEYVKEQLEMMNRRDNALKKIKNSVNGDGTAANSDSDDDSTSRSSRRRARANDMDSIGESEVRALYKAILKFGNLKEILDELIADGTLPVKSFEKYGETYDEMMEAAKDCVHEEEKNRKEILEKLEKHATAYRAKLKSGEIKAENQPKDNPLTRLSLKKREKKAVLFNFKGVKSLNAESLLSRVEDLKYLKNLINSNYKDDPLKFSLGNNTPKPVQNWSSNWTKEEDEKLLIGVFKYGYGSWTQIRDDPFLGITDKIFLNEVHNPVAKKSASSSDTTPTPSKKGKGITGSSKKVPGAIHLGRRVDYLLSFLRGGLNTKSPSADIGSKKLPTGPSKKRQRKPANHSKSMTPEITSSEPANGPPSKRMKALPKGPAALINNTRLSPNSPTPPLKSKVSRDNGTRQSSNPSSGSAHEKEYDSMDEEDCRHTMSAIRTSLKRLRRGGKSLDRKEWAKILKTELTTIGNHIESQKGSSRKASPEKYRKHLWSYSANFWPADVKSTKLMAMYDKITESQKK
# Test: ScCHD-1 Enzyme Inhibition Assay; note: in the data most compounds retested in dose-response had high values
# Assay type: functional
# Design: scale not given: direction of the effect not stated beside the values
# Conditions: 30 µM
row,Compound,Percent Effect [%]
1,CCc1noc(C(C)N2CCN(Cc3nnc(C4CC4)o3)CC2)n1 (stereo not drawn),-5.5
2,CN(C)CCN1CCCC12CCN(C(=O)c1cnccn1)CC2,-6.82
3,CC(C)(C)c1n[nH]c(C2CN(C(=O)CCc3cscn3)CCO2)n1 (stereo not drawn),-1.16
4,Cc1nn2cccnc2c1C(=O)N1CCCC(n2ccnc2)C1 (stereo not drawn),-11.1
5,Cc1ccc2oc(C(=O)N3CCCC(c4noc(C)n4)C3)cc2n1 (stereo not drawn),-2.57
6,CN1CC(c2ccccc2)CC12CCN(C(=O)c1c(Cl)cnn1C)CC2 (stereo not drawn),-3.11
7,O=C(NCC1CC1)C1CCC2(CCN(C(=O)c3ccccn3)CC2)O1 (stereo not drawn),-4.71
8,CC(C)CN1CCN(C(=O)NCc2cccnc2-n2cccn2)CC1,-11.7
9,Fc1ccc(-c2n[nH]cc2-c2ccnc(NCCN3CCCC3)n2)cc1,-21.2
10,NCc1cn(-c2ccccc2C(=O)NCc2ccccc2)cn1,-23.1
11,CC(C)CCC(=O)NC(C)c1nnc2n1CCCCC2 (stereo not drawn),-9.02
12,CC(=O)N1CCCC1c1cc(N2CCN(C3CCCC3)CC2)cc(C)n1 (stereo not drawn),-23.3
13,O=C1CCC(C(=O)NCc2nn(-c3ccccc3)c3c2CCC3)CN1 (stereo not drawn),0.942
14,COc1ccc(CNCc2ccc(N3CCCCC3)nc2)cc1OC,-9.53
15,CN1CC(=O)N(c2cnn(C)c2)CC12CCN(C(=O)c1ccsc1)C2 (stereo not drawn),-2.51
16,CCN(C)c1ncnc2c1CCN(Cc1ccc(OC)cc1)CC2,-4.67
17,CCOc1ncccc1CNC(=O)Nc1ccc(N(C)C)nc1,-9.6
18,Cc1nc(C)n(CC2CN(CCOCC(F)(F)F)CCO2)n1 (stereo not drawn),-2.07
19,CN(CCNC(=O)c1scnc1Cl)c1ccccc1,-6.98
20,Cc1[nH]ncc1C(=O)N1CCN(CC(O)C(C)(C)C)CC1 (stereo not drawn),-6.95

row,Compound,Percent Effect [%]
1,CCn1ccnc1CNCC1CCCN1c1cc(NC)ncn1 (stereo not drawn),-7.63
2,Cc1[nH]c2ccccc2c1-c1ccnc(NCCN2CCOCC2)n1,-15.1
3,COc1cc(S(=O)(=O)N2CCCc3ccccc32)cc(C(=O)O)c1OC,-5.31
4,CN(C)C[C@H]1OC[C@@H]2CCN(S(=O)(=O)c3cccs3)C[C@@H]21,19.4
5,COc1ccc(OC)c(C2CCN(Cc3nc(C)n4ccccc34)C2)c1 (stereo not drawn),-3.48
6,Cc1cccc(C(=O)N2C[C@@H](OCc3cccnc3)[C@H]3OCCC[C@@H]32)n1,112
7,Cc1ccc(Cl)cc1N1CCC(CNC(=O)CCn2ccnn2)C1 (stereo not drawn),0.402
8,CC(C(=O)N1CCCC1)N1CCC(c2nccn2CC2CCC2)CC1 (stereo not drawn),2.51
9,O=C(CSc1ccc(F)c(F)c1)NS(=O)(=O)c1ccc2c(c1)OCCO2,-1.38
10,CCCc1cc(C(=O)N2CCOC(c3nc(-c4cccs4)no3)C2)no1 (stereo not drawn),-19.9
11,O=C(Nc1ccccc1)C1=CC2(CCNCC2)c2ccccc21,-4.38
12,CCCn1nc2c(cc1=O)CN(CC(=O)Nc1ccncc1)CC2,-14.2
13,c1ccc(CNC2CCc3ncnn3C2)nc1 (stereo not drawn),-2.61
14,Cc1n[nH]c(=O)c2c(NC(=O)CN3CCCC(C(F)(F)F)C3)oc(C)c12 (stereo not drawn),-4.61
15,CCn1c(C)cc(C(=O)N2CCCC(n3nc(C)nc3C)C2)c1C (stereo not drawn),-5.05
16,N#Cc1ccccc1OCCN1CCn2c(nnc2C2CC2)C1,-0.472
17,O=C(NCCC1=CCCCC1)C1CCN(c2ccc3nncn3n2)CC1,2.87
18,c1ccc(-c2cnc(CNC3CCCN(c4cccnn4)C3)o2)cc1 (stereo not drawn),-1.17
19,COc1ccc(C(=O)N2CC[C@H](CO)[C@H](O)C2)c(C)c1,-7.71

# From ChEMBL document CHEMBL3988442, “University of Dundee, Small-Polar-MMV Screening Library” (2021)
